From article PMC9574860, “Chemical Toolkit for PARK7: Potent, Selective, and High-Throughput” (Journal of Medicinal Chemistry, 2022)
Hit rate of the full screen: of about 7,900 compounds, about 400 (5.1%) showed an effect of 50% or more. Only a selection was taken, and strong results are over-represented in it overall.

What follows are compounds tested against Parkinson's disease protein 7 (PARK7/DJ1) (human, UniProt Q99497) (assay: primary screen, percent inhibition; read as competition with a fluorescent probe by fluorescence polarization; higher = more effect of the substance). Conditions: 100 µM.
In short: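 Fluorescence-polarization probe displacement (JYQ-107, 20 nM final, 2 h) after 2 h preincubation of PARK7 (0.2 μM final) with each fragment at 100 μM final. Read-out ex/em 480/520 nm; remaining activity derived from FP signal loss relative to reference controls.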

Sequence of Parkinson's disease protein 7 (PARK7/DJ1) (Q99497 whole entry, looked up, the tested form may be a part): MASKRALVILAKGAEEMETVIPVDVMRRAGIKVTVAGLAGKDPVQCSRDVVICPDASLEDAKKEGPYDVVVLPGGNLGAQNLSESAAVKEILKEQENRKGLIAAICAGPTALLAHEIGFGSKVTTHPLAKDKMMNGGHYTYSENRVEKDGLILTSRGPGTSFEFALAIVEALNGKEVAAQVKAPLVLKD

Structure (SMILES) | Inhibition % [%]
Cc1cc(CNC(=O)CCl)ccc1F | 18
C=CC(=O)NCc1ccc(CN2CCCCCC2)cc1 | 13.2
FC(F)(F)c1ccccc1OCC1CO1 (stereo not shown) | 11.7
N#Cc1cc(C(=O)Nc2ccccc2)c(N)nc1S | 1.51
O=C(NCc1ccc2c(c1)OCO2)n1ccnc1 | 99.9
C=CC(=O)N1CC(=O)Nc2ccccc21 | 10
O=C(CCl)NCC(=O)c1ccccc1 | 4.23
C=CC(=O)NCC1CCSC1 (stereo not shown) | 5.45
CC1=C(C)CN(c2nccnc2C#N)CC1 | 26
Cc1cnccc1NS(=O)(=O)c1ccc(S(=O)(=O)F)cc1 | 18.9
O=C(CCl)N1c2ccccc2NC(=O)C12CCCC2 | 42.3
C=CC(=O)N1CCCC(c2nn(C)cc2C(=O)O)C1 (stereo not shown) | 0.724
COc1ccc(B2OC(C)(C)C(C)(C)O2)c(C#N)c1 | 7.16
CN1CN=C(S)NC1 | 3.57
C=CC(=O)Nc1cc(CC(C)(C)C)nn1C | 8.54
N#Cc1ccc(NC(=O)CCCl)cc1 | 9.81
O=S(=O)(C=Cc1ccccc1)NCc1cccnc1 | 15.5
C=CC(=O)Nc1ccccn1 | 3.17
Cc1nc(C2CC2)nc(S)c1C(=O)O | 51.1
Cc1ccc(S(=O)(=O)F)nn1 | 65.4
CN(CC(=O)Nc1ccc(F)cc1)C(=O)CCl | 94.2
CC1CC(Sc2ccccn2)C(=O)O1 (stereo not shown) | 5.37
O=S(=O)(F)c1ccc(S(=O)(=O)Nc2ccnnc2)cc1 | 8.23
COc1ccc(CNC(=O)CCl)cc1OC | 6.67
O=C(CCl)c1ccc(O)cc1O | 81.9
CN(CCc1ccccc1)c1nccnc1C#N | 3.72
O=C(CCl)Nc1nc2c(F)c(F)c(F)cc2s1 | -4.93

Structure (SMILES) | Inhibition % [%]
O=C(CCCl)N1CCc2sccc2C1 | 33.2
CC(NC(=O)Cn1cnc(C#N)n1)c1ccc(F)cc1F (stereo not shown) | 1.26
O=C(CCl)NCCc1ccc2c(c1)OCCO2 | 47.9
C=CC(=O)N1CC(C)(C)O[C@@]2(C[C@@H]3CC[C@H]2C3)C1 | 10.3
N#Cc1nc(N2CC[C@H](O)C2)ccc1Cl | 9.73
CCOC(=O)C1CCCN(C(=O)CCl)C1 (stereo not shown) | 74.4
Cn1cc(NS(=O)(=O)c2ccc(S(=O)(=O)F)cc2)cn1 | 33
COCCNC(=O)C(C#N)=Cc1c(Cl)cccc1Cl | 2.17
Cc1ccccc1CC(=O)NNC(=O)CCl | 24
O=C(CCl)c1ccc(F)c(C(=O)CCl)c1 | 100
C=CC(=O)N[C@@H]1C=C[C@H](CO)C1 | 8.28
O=C(CCl)N1CCC(Cc2ccccc2)CC1 | 31.1
N#Cc1nccnc1N1CCC(C(F)(F)F)CC1 | 2.52
N#CC=C1NC(=O)c2ccccc2S1 | 28.7
O=c1[nH]nc(-c2ccc(F)cc2)o1 | 6.22
C=CC(=O)N1C[C@]2(C)CC[C@@H](C2)C1(C)C | 15
O=C1NC(=O)C(CS)N1 (stereo not shown) | 84.8
C=CC(=O)N1CC(C)OC(C(F)(F)F)C1 (stereo not shown) | 14.7
CC(C)(C(=O)CCl)N1C(=O)c2ccccc2C1=O | 5.76
CC1(C)NC(=O)C1(C)C | 2.57
C=CC(=O)NC(C)(C)c1noc(C(C)(C)C)n1 | 17.1
Cc1ccn(S(=O)(=O)c2ccc(C(C)(C)C)cc2)n1 | 4.34
CC1(C)OB(c2cccc(Cl)c2)OC1(C)C | -3.11
C=CC(=O)NC1COc2c(C)cccc2C1 (stereo not shown) | 10.9
C=CC(=O)N1CCNC(=O)C1 | 11.3
CN(C)CCn1c(S)nc2ccccc2c1=O | 82.9
C=CC(=O)NC1CCCc2c1cnn2CC (stereo not shown) | 8.99

Structure (SMILES) | Inhibition % [%]
O=C(CCl)NC(=O)Nc1ccccc1F | -2.13
C=CC(=O)N1CCc2ccc(C(=O)O)cc2CC1 | 4.84
N#Cc1ncn(CC(=O)N2CCc3sccc3C2)n1 | 10.8
O=C1OCCC1N1CCN(c2nccs2)CC1 (stereo not shown) | 2.57
C=CC(=O)N1CCCC1c1cccc2c1OCCO2 (stereo not shown) | 4.1
C=CC(=O)NCc1cc(C)on1 | 8.31
CC1CC(Sc2cnccn2)C(=O)O1 (stereo not shown) | 48.8
Cc1oncc1C(=O)CCl | 40.2
O=C(O)c1ccc(CCCl)cc1 | 8.12
C=CC(=O)NC[C@H]1CC[C@H](c2ccccc2)O1 | 2.73
N#Cc1cccnc1S | 11.9
Cc1cccc(-n2cc(C(=O)CCl)nn2)c1 | 95.4
Cc1ccc(NC(=O)CCl)cc1C | 34.8
CC1CC1C(=O)N1CCOC(CS(=O)(=O)F)C1 (stereo not shown) | 11.8
O=C(C1CCOCC1)N1CCC(CS(=O)(=O)F)CC1 | 20.1
COc1ccc(C)cc1S(=O)(=O)Oc1ccccn1 | 17
N#Cc1nccnc1N1CCc2c(F)ccc(F)c2C1 | 41
O=S(=O)(F)c1ccc(F)cc1 | 2.62
O=C(CCl)NCc1ccc(C(=O)N2CCOCC2)cc1 | 19.5
O=c1cn[nH]c(S)n1 | 74.8
C=CC(=O)N1CCN(c2ncnc3sc(C)cc23)CC1 | 0.554
O=C(CN1CCSC1=O)Nc1cn[nH]c1 | 11.7
O=C(O)C=CC(=O)Nc1ccc2[nH]ncc2c1 | 77.7
O=C(O)c1nccnc1S | 83.1
c1cc(OCC2CO2)c2cc[nH]c2c1 (stereo not shown) | -2.42
